Laboratory results as given in PubChem BioAssay AID1159580 (chemical genetic matrix, 2015).
Several values for one entry are separate records, joined by “and”; a condition that tells them apart may be missing. Identical values can stand only once. The campaign covered roughly 5,500 compounds. About 2,000 (36%) were called active. Roughly 18% stayed inconclusive and do not appear here. Rule as the data show it: active = normalized growth mostly below about 0.91 (no sharp cut-off); inconclusive = no clear call, values can overlap the other calls; inactive = mostly above about 0.92. This is one part of the list.

Assay: chemical genetic growth profiling, strain panel (AID 1159580);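 also: tested at 20 µM; growth read once vehicle control cultures reached saturation at 30 °C; 1 = growth at the plate median or of vehicle wells; lower values mean less growth of the strain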
Conditions: S. cerevisiae deletion strains, growth OD

Measured: normalized growth

Cn1cnc([N+](=O)[O-])c1Sc1ncnc2nc[nH]c12
inactive: locus YAL021C, strain ccr4, active compounds read low 1.03 | locus YAL026C, strain drs2, active compounds read low 1.04 | locus YAL030W, strain snc1, active compounds read low 1.02 | locus YAL040C, strain CLN3, active compounds read low 1.01 | locus YBL061C, strain skt5, active compounds read low 1.03 | locus YBR009C, strain hhf1, active compounds read low 1.01 | locus YBR021W, strain FUR4, active compounds read low 1.02 | locus YBR023C, strain chs3, active compounds read low 1.02 | locus YBR171W, strain sec66, active compounds read low 1.02 | locus YBR229C, strain ROT2, active compounds read low 1.01 | locus YBR231C, strain swc5, active compounds read low 1.01 | locus YBR279W, strain paf1, active compounds read low 1.01 | locus YCL011C, strain gbp2, active compounds read low 1.01 | locus YCL016C, strain dcc1, active compounds read low 1.04 | locus YCL029C, strain bik1, active compounds read low 0.997 | locus YCL069W, strain vba3, active compounds read low 1.02 | locus YCR088W, strain abp1, active compounds read low 1.02 | locus YDL005C, strain med2, active compounds read low 1.01 | locus YDL035C, strain GPR1, active compounds read low 1.03 | locus YDL040C, strain nat1, active compounds read low 1.02 | locus YDL074C, strain BRE1, active compounds read low 1.01 | locus YDL101C, strain DUN1, active compounds read low 1.01 | locus YDL134C, strain PPH21, active compounds read low 1.02 | locus YDL185W, strain tfp1, active compounds read low 1 | locus YDL192W, strain arf1, active compounds read low 0.994 | locus YDR001C, strain nth1, active compounds read low 1.02 | locus YDR069C, strain doa4, active compounds read low 1.02 | locus YDR101C, strain arx1, active compounds read low 0.999 | locus YDR137W, strain rgp1, active compounds read low 1.02 | locus YDR150W, strain NUM1, active compounds read low 0.999 | locus YDR159W, strain sac3, active compounds read low 1 | locus YDR162C, strain NBP2, active compounds read low 1.03 | locus YDR195W, strain ref2 0.996 | locus YDR297W, strain sur2, active compounds read low 1.03 | locus YDR318W, strain mcm21, active compounds read low 0.996 | locus YDR334W, strain swr1, active compounds read low 1.03 | locus YDR335W, strain msn5, active compounds read low 1.01 | locus YDR363W, strain ESC2, active compounds read low 1.01 | locus YDR388W, active compounds read low 0.985 | locus YDR392W, strain spt3, active compounds read low 1.04 | locus YDR502C, strain sam2, active compounds read low 0.985 | locus YEL003W, strain gim4, active compounds read low 1.03 | locus YEL037C, strain rad23, active compounds read low 1.01 | locus YEL061C, strain CIN8 (second series), active compounds read low 1.03 | locus YEL061C, strain CIN8, active compounds read low 1.01 | locus YER002W, strain NOP16, active compounds read low 0.995 | locus YER015W, strain faa2, active compounds read low 1.02 | locus YER016W, strain bim1, active compounds read low 1.01 | locus YER110C, active compounds read low 0.989 | locus YER111C, strain swi4, active compounds read low 1.03 | locus YER155C, strain BEM2 (second series), active compounds read low 0.996 | locus YER155C, strain BEM2, active compounds read low 1.01 | locus YER167W, strain BCK2, active compounds read low 1.02 | locus YFR010W, strain ubp6, active compounds read low 1 | locus YGL078C, strain dbp3, active compounds read low 0.988 | locus YGL086W, strain mad1, active compounds read low 0.991 | locus YGL167C, strain pmr1, active compounds read low 1.02 | locus YGL173C, strain kem1, active compounds read low 1.02 | locus YGL227W, strain vid30, active compounds read low 1 | locus YGL240W, strain doc1, active compounds read low 1.04 | locus YGL248W, strain PDE1, active compounds read low 1.01 | locus YGL253W, strain hxk2, active compounds read low 1.03 | locus YGR078C, strain PAC10, active compounds read low 1.01 | locus YGR135W, strain pre9, active compounds read low 0.991 | locus YGR229C, strain SMI1, active compounds read low 1.03 | locus YGR252W, strain gcn5, active compounds read low 0.974 | locus YHR013C, strain ard1, active compounds read low 1.02 | locus YHR027C, strain rpn1, active compounds read low 1.03 | locus YHR030C, strain SLT2, active compounds read low 1.02 and 1.08 | locus YHR079C, strain IRE1 (second series), active compounds read low 0.995 | locus YHR079C, strain IRE1, active compounds read low 1.05 | locus YHR094C, strain hxt1, active compounds read low 0.994 | locus YHR129C, strain ARP1, active compounds read low 1.01 | locus YHR142W, strain chs7, active compounds read low 1.06 | locus YHR200W, strain rpn10, active compounds read low 0.994 | locus YIL066C, strain RNR3, active compounds read low 1.03 | locus YIL073C, strain SPO22, active compounds read low 1.02 | locus YIL125W, strain kgd1, active compounds read low 0.991 | locus YIR030C, strain dcg1, active compounds read low 0.992 | locus YJL092W, strain hpr5, active compounds read low 1.02 | locus YJL095W, strain BCK1 (second series), active compounds read low 1 | locus YJL095W, strain BCK1, active compounds read low 0.988 and 1.05 | locus YJL115W, strain asf1, active compounds read low 1.05 | locus YJL129C, strain trk1, active compounds read low 1.03 | locus YJL134W, strain LCB3, active compounds read low 1.01 | locus YJL154C, strain vps35, active compounds read low 1.02 | locus YJL164C, strain tpk1, active compounds read low 1.04 | locus YJL166W, strain qcr8, active compounds read low 1.02 | locus YJL168C, strain set2, active compounds read low 0.993 | locus YJL187C, strain SWE1 (second series), active compounds read low 0.997 | locus YJR043C, strain POL32, active compounds read low 1.04 | locus YJR066W, strain TOR1, active compounds read low 0.998 | locus YJR075W, strain HOC1, active compounds read low 1.01 and 0.99
